Hit rate of the full screen: of about 2,200 compounds, about 1,200 (55%) were called active. So high a share suggests a set chosen from earlier hits. Some of the results follow. Unmarked numbers belong to inactive results. The limit is not given here; nearly all actives have IC50 up to about 92 µM.
Assay: counter assay for TAg ATPase ADP read-out – biochemical, ADP-Hunter, fluorescence, counter-screen (AID 2501);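 also: purified T antigen ATPase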;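 as to inhibition: 0% = enzyme with vehicle and 100% = reference inhibitor wells; higher means more inhibition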
Details: series mostly up to 100 µM; inhibition: at the top concentration

Compound | inhibition | IC50
N=C1/C(=C\c2ccc(-c3cccc(C(=O)O)c3)o2)C(=O)N=C2SC=C(c3ccccc3)N12 | -15.1% | 
C=CCOc1ccc(CNc2ccc3[nH]c(=O)[nH]c3c2)cc1OCC |  | 3.26 µM (active)
O=c1cc2oc3cc(O)c(O)cc3c(-c3ccccc3[N+](=O)[O-])c-2cc1O |  | 7.23 µM (active)
COc1ccccc1NC(=O)Oc1ccc(NC(=O)c2ccco2)cc1 |  | 3.94 µM (active)
CN(C)C(=S)Nc1ccc(N2CCOCC2)cc1 |  | 2.52 µM (active)
CCOc1ccc(N2C(=O)CC(N3CCOCC3)C2=O)cc1 (configuration not stated) | -1.89% | 
COc1cc(/C=N/n2nnnc2N)ccc1O |  | 2.77 µM (active)
CC(=O)Nc1cccc(NC(=O)COc2ccc3c(c2)OCO3)c1 | 19.8% | 
O=C(O)CC(CCc1ccccc1)OC1OC(CO)C(O)C(O)C1O (configuration not stated) | 18.6% | 
COc1cc(/C=N/NC(=O)CCc2c(C)n[nH]c2C)ccc1O |  | 4.69 µM (active)
O=C(CN1CCN(c2ccc(O)cc2)CC1)Nc1cc(S(=O)(=O)N2CCOCC2)ccc1Cl |  | 6.43 µM (active)
COc1cc(/C=N/NC(=S)Nc2cccc(C(=O)O)c2)ccc1O |  | 2.66 µM (active)
Nc1cc(C(=O)O)c(N)c2c1C(=O)c1ccccc1C2=O |  | 14.7 µM (active)
CN1C(=O)C2C(c3ccc(N(C)C)cc3)=NN(Cc3ccccc3)C2C1=O (configuration not stated) |  | 9.4 µM (active)
O=c1oc2cc(O)ccc2c2ccccc12 |  | 8.47 µM (active)
c1ccc(-c2ccc3c(c2)NCCN3)cc1 |  | 7.7 µM (active)
Cc1ccnc(NC(=S)NC(=O)/C=C/c2ccco2)c1 | 8.26% | 
O=C(Nc1ccccc1F)c1coc(=O)c(Br)c1 | -18.9% | 
OCC1CCCN(C(=S)Nc2ccc(Nc3ccccc3)cc2)C1 (configuration not stated) |  | 3.07 µM (active)
COc1cc(/C=N/NC(=O)c2ccc3nc[nH]c3c2)ccc1O |  | 5.28 µM (active)
N#CCSc1nc(-c2ccccc2)nc2ccccc12 | -9.94% | 
COc1ccc(CCNc2ccc(C(CC(N)=O)NC(=O)Cc3ccc(Br)cc3)cc2[N+](=O)[O-])cc1 (configuration not stated) | -20% | 
Nc1ccc(O)c2ccccc12 | 5.37% | 
COc1cccc(-n2c(SCc3cc(=O)oc4cc(O)c(O)cc34)nc3ccccc3c2=O)c1 |  | 49.8 µM (active)
COc1cc(/C=C2\C(=O)NN(c3ccccc3)C2=O)cc([N+](=O)[O-])c1O |  | 59.3 µM (active)
COc1ccccc1NC(=O)COc1ccc(/C=N/n2cnnc2)cc1OC | 24.4% | 

Compound | inhibition | IC50
CCOc1ccc(C(=O)CSCC(=O)O)cc1 | 4.18% | 
COc1cc(/C=C2\C(C)=C(C#N)c3nc(N)c(C#N)c(C)c32)ccc1OCC(=O)O | 25.9% | 
Cc1ccccc1Nc1c(-c2ccccn2)nc2ccccn12 |  | 10.9 µM (active)
Cc1cccc(C)c1NC(=O)CSCC(=O)c1ccc(O)c(O)c1 |  | 10.3 µM (active)
COc1cc(C2NC(=S)NC(C)=C2C(=O)Nc2cc(C)cc(C)c2)ccc1O (configuration not stated) | 23.4% [at 50 µM] | 
CC1=C(C#N)C(=O)NC(=O)/C1=C/c1ccc(-c2ccc(S(N)(=O)=O)cc2)o1 | 9.01% | 
Oc1ccc(NCc2cccs2)cc1 |  | 4.39 µM (active)
Nc1ccc(NC(=O)NC2CCCCC2)cc1 |  | 9.21 µM (active)
Cc1ccsc1/C=N/n1c(-c2cccnc2)n[nH]c1=S |  | 25 µM (active)
C=CCNC(=S)Nc1ccc(N(C)C)cc1 |  | 1.99 µM (active)
CSc1nnc(-c2ccco2)c(-c2ccco2)n1 | -17.9% | 
COc1cccc(C(c2nnnn2Cc2ccco2)N2CCN(Cc3ccccc3)CC2)c1OC (configuration not stated) | -23.6% | 
CC1OC(OCC2OC(Oc3c(-c4ccc(O)cc4)oc4cc(O)cc(O)c4c3=O)C(O)C(O)C2O)C(O)C(O)C1O (configuration not stated) |  | 30.9 µM (active)
CCOC(=O)N1CCN(c2ccc(O)cc2)CC1 |  | 4.16 µM (active)
Cc1nc2cc(-c3ccsc3-n3c(C)ccc3C)[nH]n2c(=O)c1Cl | -94.4% | 
COc1ccc2c(c1OC)C(=O)N1c3ccccc3N=C(c3ccc([N+](=O)[O-])cc3)CC21 (configuration not stated) | -23.3% | 
Oc1ccc(/C=N/Nc2nccnc2Cl)c(O)c1 |  | 11.8 µM (active)
O=C(C1CC1)N1CCN(c2ccc(O)cc2)CC1 |  | 3.4 µM (active)
COc1ccc(Nc2ccc(Cl)cc2)c(C(=O)O)c1 |  | 9.23 µM (active)
Cc1ccc(NC(=O)CN2C(=O)N/C(=C\c3cccn3-c3cccc(C(=O)O)c3)C2=O)cc1 | 11.3% | 
Cc1ccc(-n2sc3ccccc3c2=O)cc1S(=O)(=O)N1CCCCC1 |  | 24.1 µM (active)
CCN(CCNC(=O)C1CCCN(Cc2nc(-c3ccc(OC)cc3)oc2C)C1)c1ccccc1 (configuration not stated) | 21.4% | 
N#CC1=C2SCN(Cc3ccccc3)CN2C(=O)CC1c1cccs1 (configuration not stated) | 17.8% [at 25 µM] | 
COc1ccc(C2=CC3=C(Br)C(=O)C(C)(OC(=O)c4ccco4)C(=O)C3=CO2)cc1 (configuration not stated) | 9.67% | 
CCOc1cc(/C=N/NC(=O)CCn2nnc3ccccc32)ccc1O |  | 3.32 µM (active)
O=S(=O)(c1cccs1)N1CCN(c2ccc(O)cc2)CC1 |  | 5.21 µM (active)
